Compounds without any hit were thinned out: in the full panel of roughly 83,000, 20% have a hit.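 How to read the values: 0–100, growth inhibition (40 = 60% inhibited); 0, no net growth; -100 to 0, cell death (-40 = 40% of starting cells died; -100 = all dead).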 Active and inactive are the calls of the source. The calls were made as follows: active = growth percent below 10; inactive = the rest.
Columns and labels:
Test in all cases: NCI-60 one-dose screen, 48 h (100 = growth as untreated, 0 = no growth, -100 = all killed)
HCT-15 colon = settings: 10 µM unless noted
HT29 colon = settings: 10 µM unless noted
SNB-75 CNS = settings: 10 µM unless noted
SNB-19 CNS = settings: 10 µM unless noted
U251 CNS = settings: 10 µM unless noted
PC-3 prostate = settings: 10 µM unless noted
SK-MEL-5 melanoma = settings: 10 µM unless noted
UACC-62 melanoma = settings: 10 µM unless noted
LOX IMVI melanoma = settings: 10 µM
SK-MEL-28 melanoma = settings: 10 µM unless noted

Measured: growth

CCOC(=O)C1=C(N)N(c2ccccc2)C2=C(C(=O)CC(C)(C)C2)C1c1ccccc1Cl (stereo not given)
inactive: HCT-15 colon 49.1% | HT29 colon 55% | SNB-75 CNS 66.3% | SNB-19 CNS 70.5% | U251 CNS 79.3% | PC-3 prostate 29.6% | SK-MEL-5 melanoma 60.5% | UACC-62 melanoma 44% | LOX IMVI melanoma 85.4% | SK-MEL-28 melanoma 81.4%

Cc1ccc(S(=O)(=O)c2nc(S(=O)(=O)c3ccc(C)cc3)c(Cl)s2)cc1
active: HCT-15 colon -87.6% | HT29 colon -77.5% | U251 CNS -38.5% | LOX IMVI melanoma -93%
inactive: SNB-75 CNS 108% | SNB-19 CNS 81.4% | PC-3 prostate 18% | SK-MEL-5 melanoma 76.4% | UACC-62 melanoma 39.7% | SK-MEL-28 melanoma 29.4%

CCCCCCn1c(O)c(N=Nc2nc(-c3cc4ccccc4oc3=O)cs2)c2ccccc21
inactive: HCT-15 colon 36.7% | SNB-75 CNS 81.4% | SNB-19 CNS 40%
active: HT29 colon -39.7% | U251 CNS -57.5% | PC-3 prostate -2.73% | SK-MEL-5 melanoma -64.8% | UACC-62 melanoma -2.7% | LOX IMVI melanoma -63.9% | SK-MEL-28 melanoma -39.3%

Cn1cc(-c2cc3nc(-c4c[nH]c5ccc(Br)cc45)cc(N)n3n2)c2ccccc21
active: HCT-15 colon -85.2% | HT29 colon -83.1% | SNB-75 CNS -64.5% | SNB-19 CNS -68.1% | U251 CNS -89.9% | PC-3 prostate -77.3% | SK-MEL-5 melanoma -77.8% | UACC-62 melanoma -70.3% | LOX IMVI melanoma -85.1% | SK-MEL-28 melanoma -96.6%

CCCCCCCS(=O)(=O)N1CCCC(C(=O)Nc2nc3ccc(NC(=O)c4ccc(F)c(OC)c4F)cc3s2)C1 (stereo not given)
inactive: HCT-15 colon 59.6% | HT29 colon 60.2% | SNB-75 CNS 64.7% | SNB-19 CNS 31.9% | U251 CNS 38.6% | PC-3 prostate 40.3% | SK-MEL-5 melanoma 55% | UACC-62 melanoma 52.6% | LOX IMVI melanoma 34% | SK-MEL-28 melanoma 74.2%

CN(C)c1nc(NCCNS(=O)(=O)c2ccc(C(=O)/C=C/c3ccc(F)cc3)cc2)nc(Nc2ccc(F)cc2)n1
active: HCT-15 colon -91.7% | HT29 colon -100% | SNB-75 CNS -16.4% | SNB-19 CNS -74.8% | U251 CNS -100% | PC-3 prostate -75.2% | SK-MEL-5 melanoma -99.6% | UACC-62 melanoma -97.1% | LOX IMVI melanoma -100% | SK-MEL-28 melanoma -100%

C#CCOc1ccc(/C=N/Nc2nc(-c3ccc(F)cc3)cs2)cc1OC
inactive: HCT-15 colon 41.2% | HT29 colon 78.8% | SNB-75 CNS 81.8% | SNB-19 CNS 77.5% | U251 CNS 89.4% | PC-3 prostate 24.2% | UACC-62 melanoma 46.7% | LOX IMVI melanoma 62.4% | SK-MEL-28 melanoma 76.5%
active: SK-MEL-5 melanoma 3.86%

COc1c(F)ccc(C(=O)Nc2ccc3nc(NC(=O)C4CCCN(S(=O)(=O)c5ccc(Br)s5)C4)sc3c2)c1F (stereo not given)
inactive: HCT-15 colon 63% | HT29 colon 75.5% | SNB-75 CNS 66.5% | SNB-19 CNS 90.1% | U251 CNS 68% | PC-3 prostate 56.1% | SK-MEL-5 melanoma 81.5% | UACC-62 melanoma 75.6% | LOX IMVI melanoma 79.3% | SK-MEL-28 melanoma 94.6%

N=C1N=C(SCc2nc3ccccc3[nH]2)NC(=O)/C1=C/c1ccc(Cl)cc1
inactive: HCT-15 colon 103% | HT29 colon 108% | SNB-75 CNS 106% | SNB-19 CNS 105% | U251 CNS 105% | PC-3 prostate 107% | SK-MEL-5 melanoma 98.3% | UACC-62 melanoma 90.3% | LOX IMVI melanoma 91.3% | SK-MEL-28 melanoma 110%

C#CCOc1cc(N(CC)CC)ccc1C(C(=O)NC(C)(C)C)N(C(=O)C1CCc2cc(F)ccc2O1)c1ccc(Br)cc1 (stereo not given)
inactive: HCT-15 colon 65.4% | HT29 colon 77.3% | SNB-75 CNS 98.9% | SNB-19 CNS 91.5% | U251 CNS 87.2% | PC-3 prostate 38.8% | SK-MEL-5 melanoma 81% | UACC-62 melanoma 61% | LOX IMVI melanoma 35.9% | SK-MEL-28 melanoma 80.2%

O=C(CN1C(=O)/C(=C/c2ccccc2F)SC1=S)N1CCOCC1
inactive: HCT-15 colon 29.4% | HT29 colon 87.1% | SNB-75 CNS 106% | SNB-19 CNS 91% | U251 CNS 91.8% | PC-3 prostate 95.1% | SK-MEL-5 melanoma 93.9% | UACC-62 melanoma 76.2% | LOX IMVI melanoma 38% | SK-MEL-28 melanoma 86.4%

Brc1ccc(-c2n(Cc3ccc4ccccc4c3)c(-c3ccccc3)c(-c3ccccc3)[n+]2Cc2ccc3ccccc3c2)cc1
active: HCT-15 colon -85.4% | HT29 colon -98.9% | SNB-75 CNS -97.9% | SNB-19 CNS -93.4% | U251 CNS -97.8% | PC-3 prostate -29.3% | SK-MEL-5 melanoma -98.6% | UACC-62 melanoma -88.8% | LOX IMVI melanoma -92.6% | SK-MEL-28 melanoma -96.3%

CC1(C)CC[C@]2(C(=O)O)CC[C@]3(C)C(=CCC4[C@@]5(C)C[C@@H](O)[C@@H]6OC(c7ccccc7Br)OC[C@@]6(C)C5CC[C@]43C)C2C1 (stereo not given in full)
active: HCT-15 colon 8.96% | SK-MEL-5 melanoma 7%
inactive: HT29 colon 13.1% | SNB-75 CNS 48.1% | SNB-19 CNS 27.7% | U251 CNS 13.2% | PC-3 prostate 13.1% | UACC-62 melanoma 28.5% | LOX IMVI melanoma 13.5% | SK-MEL-28 melanoma 39.5%

COc1ccc(/C=C/c2nc3ccccc3n3c(-c4ccc(Cl)cc4)nnc23)cc1
inactive: HCT-15 colon 93.3% | HT29 colon 102% | SNB-75 CNS 61.2% | SNB-19 CNS 94.7% | U251 CNS 87.5% | PC-3 prostate 77.1% | SK-MEL-5 melanoma 98.6% | UACC-62 melanoma 81.3% | LOX IMVI melanoma 88.5% | SK-MEL-28 melanoma 104%

Cc1ccc(C(=O)C(c2c[nH]c3ccccc23)c2c[nH]c3ccccc23)cc1
inactive: SNB-75 CNS 70.1% | SNB-19 CNS 87.4% | U251 CNS 21.6% | PC-3 prostate 17.1% | SK-MEL-5 melanoma 83% | UACC-62 melanoma 51.2% | SK-MEL-28 melanoma 19.7%
active: HCT-15 colon -15.3% | HT29 colon -26.1% | LOX IMVI melanoma -78.5%

C#CCOc1cc(N(CC)CC)ccc1C(C(=O)NC(C)(C)C)N(C(=O)C1CCc2cc(F)ccc2O1)c1ccc(F)c(Cl)c1 (stereo not given)
inactive: HCT-15 colon 51.1% | HT29 colon 79% | SNB-75 CNS 59% | SNB-19 CNS 60.5% | U251 CNS 45.1% | PC-3 prostate 25.7% | SK-MEL-5 melanoma 61.1% | UACC-62 melanoma 45.8% | LOX IMVI melanoma 52.9% | SK-MEL-28 melanoma 75.5%

C#C[C@]1(O)CC[C@H]2[C@@H]3CC=C4c5sc(-c6ccc([N+](=O)[O-])cc6)nc5CC[C@]4(C)[C@H]3CC[C@@]21C
inactive: SNB-75 CNS 93.7% | SNB-19 CNS 34.5% | SK-MEL-5 melanoma 23% | UACC-62 melanoma 10.6%
active: HCT-15 colon -41.4% | HT29 colon -80.4% | U251 CNS 0.123% | PC-3 prostate 1.72% | LOX IMVI melanoma -59.9% | SK-MEL-28 melanoma -44.8%

O=c1oc2ccccc2cc1-c1csc(N2N=C(c3ccccc3)CC2c2ccc(N3CCOCC3)cc2)n1 (stereo not given)
inactive: HCT-15 colon 96.6% | HT29 colon 117% | SNB-75 CNS 101% | SNB-19 CNS 116% | U251 CNS 109% | PC-3 prostate 102% | SK-MEL-5 melanoma 105% | UACC-62 melanoma 92.2% | LOX IMVI melanoma 86.7% | SK-MEL-28 melanoma 109%

C#C[C@]1(O)CC[C@H]2[C@@H]3CC=C4c5sc(-c6ccc(O)c(O)c6)nc5CC[C@]4(C)[C@H]3CC[C@@]21C
active: HCT-15 colon -82.2% | HT29 colon -80.2% | SNB-75 CNS -81.4% | SNB-19 CNS -89.4% | U251 CNS -94.3% | PC-3 prostate -58.9% | SK-MEL-5 melanoma -98.4% | UACC-62 melanoma -74.7% | LOX IMVI melanoma -92.9% | SK-MEL-28 melanoma -80.3%

Nc1nc(-c2ccccc2)c(N=Nc2ccc(Cl)cc2[N+](=O)[O-])s1
inactive: HCT-15 colon 94.4% | HT29 colon 100% | SNB-75 CNS 80.1% | SNB-19 CNS 89.2% | U251 CNS 92.4% | PC-3 prostate 87.1% | SK-MEL-5 melanoma 98.8% | UACC-62 melanoma 77.3% | LOX IMVI melanoma 88.2% | SK-MEL-28 melanoma 107%

COc1ccc2c(c1)c(-c1cc(N)n3nc(-c4cn(C)c5ccccc45)cc3n1)cn2C
active: HCT-15 colon -80.1% | HT29 colon -64.6% | SNB-75 CNS -66.3% | SNB-19 CNS 4.07% | U251 CNS -80% | PC-3 prostate -20.5% | SK-MEL-5 melanoma -58.3% | UACC-62 melanoma -58.4% | LOX IMVI melanoma -87.1% | SK-MEL-28 melanoma -92.2%

COc1ccc2[nH]cc(-c3nnc(N)nc3-c3cn(C)c4ncc(Br)cc34)c2c1
inactive: HCT-15 colon 68.5% | HT29 colon 82.6% | SNB-75 CNS 31.7% | SNB-19 CNS 69.6% | U251 CNS 75.1% | PC-3 prostate 72.9% | SK-MEL-5 melanoma 85.7% | UACC-62 melanoma 68.5% | LOX IMVI melanoma 71.9% | SK-MEL-28 melanoma 54%

C=CC(=O)Nc1ccc(C)c(Oc2ccc(Cl)cc2)c1
active: SNB-75 CNS -8.04%
inactive: HCT-15 colon 49.7% | HT29 colon 60.2% | SNB-19 CNS 38% | U251 CNS 36.5% | PC-3 prostate 56% | SK-MEL-5 melanoma 53% | UACC-62 melanoma 41.6% | LOX IMVI melanoma 27.8% | SK-MEL-28 melanoma 72%

Cn1cc(-c2nc(N)nnc2-c2c[nH]c3ccc(F)cc23)c2cc(Br)cnc21
inactive: SNB-19 CNS 22.9% | UACC-62 melanoma 13.3% | LOX IMVI melanoma 13.9% | SK-MEL-28 melanoma 24%
active: HCT-15 colon 3.56% | HT29 colon -50.6% | SNB-75 CNS -15.8% | U251 CNS 1.09% | PC-3 prostate 8.22% | SK-MEL-5 melanoma -81.5%

Cc1cc(C)cc(NC(=O)Cn2cc(COn3nnc4ccccc43)nn2)c1
inactive: HCT-15 colon 106% | HT29 colon 104% | SNB-75 CNS 96.3% | SNB-19 CNS 96.2% | U251 CNS 103% | PC-3 prostate 97.9% | SK-MEL-5 melanoma 101% | UACC-62 melanoma 96.9% | LOX IMVI melanoma 100% | SK-MEL-28 melanoma 100%
